Hits are enriched below; roughly 0.9% of the tested compounds scored in any of these assays.
PPARg SRC-1 ag: agonists of human PPARgamma SRC-1 coactivator recruitment | activation, % at 8 µM | PPARgamma-SRC-1 coactivator recruitment biochemical assay | hit rate 0.41% among 200,000 | P37231 | AID 631; in the data active means activation above about 19%;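 further: 0% = DMSO and 100% = reference agonist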
SRC1 TRFRET art: TR-FRET artefact, counter-screen to PPARgamma/SRC-1 agonist assay. TR-FRET detection artefact counter-screen, emission ratio; stronger effect = higher value. TR-FRET ratio at 8 µM. hit rate 0.34% among 99,000; in the data active means TR-FRET ratio above about 2300
SRC3 TRFRET art: counter-screen for PPARgamma SRC-3 recruitment agonists: TR-FRET artefact; PPARgamma/SRC-3 format; stronger effect = higher value; TR-FRET ratio at 8 µM; hit rate 0.39% among 99,000
PPARg SRC-3 ag: promotes SRC-3 coactivator recruitment by human PPARgamma; hit rate 0.26% among 200,000; P37231; activation, % at 8 µM; biochemical PPARgamma/SRC-3 coactivator recruitment assay; in the data active means activation above about 23%;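 further: 0% = DMSO and 100% = reference agonist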
SRC2 TRFRET art: flags TR-FRET format artefacts in PPARgamma SRC-2 recruitment agonist screen. TR-FRET artefact counter-screen; stronger effect = higher value. AID 1049. TR-FRET ratio at 8 µM. hit rate 0.4% among 200,000
PPARg SRC2 recr: promotes SRC-2 coactivator recruitment by human PPARgamma. P37231. PPARgamma LBD-SRC-2 recruitment, biochemical. activation, % at 8 µM. hit rate 0.34% among 200,000. AID 1032; in the data active means activation above about 22%;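 further: 0% = vehicle and 100% = reference agonist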
PPARg SRC2 conf: confirmation of agonists of SRC-2 recruitment by human PPARgamma. shares compounds with PPARg SRC-3 ag. biochemical SRC-2 recruitment by PPARgamma. activation, % at 8 µM. hit rate 52% among 790. AID 1297; in the data active means activation above about 22%;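 further: 0% = vehicle alone and 100% = reference agonist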
PPARg SRC1 ag: human PPARgamma SRC-1 recruitment agonism, confirmation. shares compounds with PPARg SRC-3 ag. PPARgamma–SRC-1 coactivator recruitment biochemical assay. activation, % at 8 µM. hit rate 43% among 790. AID 1300; in the data active means activation above about 20%;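 further: 0% = vehicle wells and 100% = reference agonist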
PPARg SRC3 ag: human PPARgamma SRC-3 recruitment agonism, confirmation; shares compounds with PPARg SRC-3 ag; biochemical PPARgamma-SRC-3 coactivator recruitment, agonist mode; activation, % at 8 µM; hit rate 29% among 790; AID 1301; in the data active means activation above about 24%;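 further: 0% = vehicle wells and 100% = reference agonist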
* hit, by the source's call. Unless noted, no stated cut-off is given here; in the data, active means TR-FRET ratio above about 2000; inactive means the rest.

`CS(=O)(=O)c1sc2nc(-c3cccs3)cc(-c3ccccc3)c2c1N` gave PPARg SRC-1 ag 21.6*, PPARg SRC-3 ag 25.0, SRC2 TRFRET art 2002*, PPARg SRC2 recr 30.1*, PPARg SRC2 conf 27.5*, PPARg SRC1 ag 21.9* and PPARg SRC3 ag 20.9.
Screening C=CCSc1nnc(CNC(=O)c2ccc(Cl)cc2)n1CC returned PPARg SRC-1 ag -0.5, SRC1 TRFRET art 1877, SRC3 TRFRET art 1575, PPARg SRC-3 ag 2.6, SRC2 TRFRET art 1672 and PPARg SRC2 recr 0.6.
Cc1ccc(-c2cc(-c3n[nH]c(=S)o3)c3ccccc3n2)cc1 was read as PPARg SRC-1 ag 10.5, SRC1 TRFRET art 2257, SRC3 TRFRET art 1989, PPARg SRC-3 ag 9.8, SRC2 TRFRET art 1695 and PPARg SRC2 recr 4.5.
c1ccc(-c2nnsc2-c2nc3ccccc3[nH]2)cc1 was read as PPARg SRC-1 ag 21.4*, SRC1 TRFRET art 2080, SRC3 TRFRET art 1662, PPARg SRC-3 ag 12.6, SRC2 TRFRET art 1693, PPARg SRC2 recr 17.0, PPARg SRC2 conf 40.4*, PPARg SRC1 ag 34.2* and PPARg SRC3 ag 21.9.
Screening CCOCCCNC(=O)/C(C#N)=C/c1cc(OC)c(O)c([N+](=O)[O-])c1 returned PPARg SRC-1 ag 6.1, SRC1 TRFRET art 1839, SRC3 TRFRET art 1814, PPARg SRC-3 ag -2.6, SRC2 TRFRET art 1780 and PPARg SRC2 recr 8.3.
Screening CC(=O)N1CCN(c2ccc(Nc3ncnc4c3oc3ccccc34)cc2)CC1 returned PPARg SRC-1 ag 15.0, PPARg SRC-3 ag 13.2, SRC2 TRFRET art 1766, PPARg SRC2 recr 23.2*, PPARg SRC2 conf 1.7, PPARg SRC1 ag 3.0 and PPARg SRC3 ag 2.3.
Screening CCCSc1nc2c(c(=O)[nH]c(=O)n2C)n1C returned PPARg SRC-1 ag 21.4*, PPARg SRC-3 ag 15.1, SRC2 TRFRET art 1609, PPARg SRC2 recr 9.8, PPARg SRC2 conf 0.6, PPARg SRC1 ag 0.5 and PPARg SRC3 ag 0.7.
Screening COc1ccc(-c2nn(CC(=O)Nc3ccc(Cl)c(Cl)c3)c(=O)c3ccccc23)cc1 returned PPARg SRC-1 ag 19.2*, PPARg SRC-3 ag 21.6, SRC2 TRFRET art 2357*, PPARg SRC2 recr -3.2, PPARg SRC2 conf 10.9, PPARg SRC1 ag 12.8 and PPARg SRC3 ag 7.9.
For O=C(O)c1cc(-c2ccc(Cl)s2)nc2ccccc12 the results were PPARg SRC-1 ag 37.2*, SRC1 TRFRET art 3037*, SRC3 TRFRET art 2388*, PPARg SRC-3 ag 21.9, SRC2 TRFRET art 2455*, PPARg SRC2 recr 38.9*, PPARg SRC2 conf 49.9*, PPARg SRC1 ag 35.0* and PPARg SRC3 ag 32.9*.
For CC(C)OCCCNC(=S)Nc1ccc(S(N)(=O)=O)cc1 the results were PPARg SRC-1 ag -1.3, SRC1 TRFRET art 1584, SRC3 TRFRET art 1547, PPARg SRC-3 ag 0.8, SRC2 TRFRET art 1418 and PPARg SRC2 recr -4.3.
Screening O=C(C1=C(O)C(=O)N(CCc2ccccc2)C1c1ccncc1)c1cc2ccccc2o1 (stereo not drawn) returned PPARg SRC-1 ag 20.6*, SRC1 TRFRET art 2514*, SRC3 TRFRET art 2106*, PPARg SRC-3 ag 10.4, SRC2 TRFRET art 2092*, PPARg SRC2 recr 24.6*, PPARg SRC2 conf 26.2*, PPARg SRC1 ag 17.9 and PPARg SRC3 ag 18.1.
`Cc1cccc(CSc2nc(N)c(C#N)c(-c3cccs3)c2C#N)c1` gave PPARg SRC-1 ag 6.8, PPARg SRC-3 ag 20.4, SRC2 TRFRET art 1646, PPARg SRC2 recr 22.8*, PPARg SRC2 conf 13.8, PPARg SRC1 ag 8.3 and PPARg SRC3 ag 7.6.
`C/C(=N\NC(=O)c1ccc(=O)[nH]n1)c1cccnc1` gave PPARg SRC-1 ag 3.3, SRC1 TRFRET art 1727, SRC3 TRFRET art 1578, PPARg SRC-3 ag 2.3, SRC2 TRFRET art 1616 and PPARg SRC2 recr -6.3.

From PubChem BioAssay
